# Measured values: PubChem BioAssay
# Active and inactive are the calls of the source.
# Experiments:
# [1] = molecular target: Albumin (Bos taurus) (UniProt P02769); assay: bovine serum albumin binders on microarray, profiling panel, artefact control for SMM control protein annotation, biochemical, small-molecule microarray, Alexa647 label, 635/667 nm fluorescence (AID 1118); settings: BSA-A647 binding, fluorescence 635 nm, higher = more signal;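 also: score merges 667 nm emission intensity and signal-to-noise per printed compound spot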
# [2] = small-molecule microarray binders of probe aXIP, primary screen, biochemical, NeuroSMM set, 635/667 nm fluorescence (AID 1119); settings: higher = more signal, called active from +8 up or from −8 down;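 also: probe is the protein aXip251-270 applied at 1 µg/mL to compound-printed slides; binding of probe to printed compounds measured as 667 nm fluorescence plus signal to noise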
# [3] = small-molecule binders of probe aNOTCH3, primary screen, biochemical, small-molecule microarray, 635/667 nm fluorescence (AID 1120); settings: higher = more signal;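 also: probe is a biotin-tagged antibody raised against NOTCH3 rather than NOTCH3 protein; score merges spot fluorescence near 667 nm with spot signal to noise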
# [4] = small-molecule binders of probe aNOTCH2, primary screen, biochemical, small-molecule microarray, 635/667 nm fluorescence (AID 1121); settings: higher = more signal;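 also: score merges feature fluorescence read at 667 nm with its signal to noise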
# [5] = molecular target: Carbonic anhydrase 2 (Homo sapiens) (UniProt P00918); assay: CAII small-molecule binders, profiling panel, biochemical, small-molecule microarray, Alexa647-labelled CAII (AID 1122); settings: CAII-A647 binding fluorescence, higher = more signal
# [6] = COS7 lysate on small-molecule microarray, probe aHis, 635 nm (AID 1123); settings: COS7 cell lysate, fluorescence, higher = more signal;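 also: z-score combines 667nm fluorescence intensity with signal-to-noise per printed compound spot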
# [7] = compound binding in COS7 lysate, probe aLAP1, primary screen, cell lysate, small-molecule microarray (AID 1124); settings: probe aLAP1, fluorescence, higher = more signal;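 also: lysate comes from COS7 cells expressing LAP1 and is applied at 0.3 µg/mL; score merges spot fluorescence near 667 nm with signal-to-noise over triplicate slides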
# [8] = system: Sam68 (KHDRBS1); assay: Sam68 small-molecule binders, primary screen, biochemical, small-molecule microarray, 635 nm fluorescence (AID 1125); settings: small-molecule microarray binding, higher = more signal;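 also: score merges 667 nm channel intensity with signal to noise over triplicate slides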
# [9] = system: Chordin-like protein 2 (CHRDL2); assay: CHRDL2 small-molecule binders, primary screen, biochemical, small-molecule microarray, 635 nm fluorescence (AID 1126); settings: small-molecule microarray binding, fluorescence 635 nm; higher = more signal;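 also: printed compound slides probed with Chrdl2 protein at 4 µg/mL for 1 h at 4 C; score merges 667 nm emission intensity with signal to noise over three replicate slides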
# [10] = molecular target: Concanavalin-A (Canavalia ensiformis) (UniProt P02866); assay: ConA small-molecule binders, primary screen, artefact control for SMM control protein annotation, biochemical, small-molecule microarray, Alexa647 label, 635 nm (AID 1127); settings: ConA-A647 binding fluorescence, higher = more signal;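 also: z combines 667 nm emission intensity with signal-to-noise across three replicate slides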
# [11] = anti-His antibody binders, primary screen, artefact control for SMM control protein annotation, biochemical, small-molecule microarray, 635 nm fluorescence (AID 1128); settings: anti-His Alexa647 antibody binding, higher = more signal;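 also: score merges feature fluorescence with signal-to-noise for each printed compound spot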
# [12] = system: Human papillomavirus type 1a E7 protein (residues 1-88); assay: HPV1a E7 small-molecule binders, primary screen, biochemical, small-molecule microarray, residues 1-88, 635 nm (AID 1129); settings: small-molecule microarray binding, fluorescence 635 nm; higher = more signal
# [13] = molecular target: Focal adhesion kinase 1 (Homo sapiens) (UniProt Q05397); assay: small-molecule microarray binders of FAK, primary screen, biochemical, 635/667 nm fluorescence, BSA, DTT (AID 1130); settings: PTK2 binding, 635 nm fluorescence, higher = more signal;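 also: composite of spot emission at 667 nm and signal to noise over triplicate slides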
# [14] = system: Fibrinogen (Alexa647-labelled); assay: fibrinogen binders on compound microarrays, profiling panel, artefact control for SMM control-protein annotation, biochemical, small-molecule microarray, 635/667 nm fluorescence (AID 1131); settings: fibrinogen-A647 binding fluorescence, higher = more signal;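 also: z-score merges 667 nm fluorescence with per-spot signal-to-noise over triplicate slides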
# [15] = molecular target: Follistatin (Homo sapiens) (UniProt P19883); assay: follistatin binders on small-molecule microarrays, primary screen, biochemical, small-molecule microarray, 635/667 nm fluorescence (AID 1132); settings: FST binding, 635 nm fluorescence, higher = more signal
# [16] = molecular target: Fibroblast growth factor 2 (Homo sapiens) (UniProt P09038); assay: FGF2 binders on small-molecule microarrays, primary screen, biochemical, small-molecule microarray, 635/667 nm fluorescence (AID 1133); settings: small-molecule microarray binding, FGF2, fluorescence 635/667; higher = more signal
# [17] = mitochondrial membrane potential change in A549 cells, profiling panel, cell-based, JC-1 fluorescence, basal, 24 h, 100 nL (AID 1138); settings: higher = more signal;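 also: A549 lung adenocarcinoma cells under basal conditions with no added stimulus; test concentration not given here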
# [18] = system: Lefty1; assay: Lefty1 binders on small-molecule microarrays, primary screen, biochemical, small-molecule microarray, 635/667 nm fluorescence (AID 1139); settings: small-molecule microarray binding, fluorescence 635/667; higher = more signal
# [19] = system: wheat germ agglutinin (Triticum aestivum), Alexa647-labelled; assay: wheat germ agglutinin binders on compound microarrays, profiling panel, artefact control for SMM control-protein annotation, biochemical, small-molecule microarray, 635/667 nm fluorescence (AID 1140); settings: WGA-A647 binding, 635 nm fluorescence, higher = more signal;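 also: score merges 667 nm feature emission with signal to noise over triplicate slides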
# [20] = molecular target: Luciferin 4-monooxygenase (Photinus pyralis) (UniProt P08659); assay: firefly luciferase enzyme inhibitors, primary screen, biochemical, luminescence, purified enzyme, 2006 set (AID 1141); settings: SteadyGlo luminescence, 30 min, higher = more signal, called active from +8 up or from −8 down;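 also: cell-free assay with purified firefly luciferase at 100 ng per well in PBS; test concentration not given here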
# Chain of Luciferin 4-monooxygenase (Photinus pyralis) (P08659 whole entry, looked up): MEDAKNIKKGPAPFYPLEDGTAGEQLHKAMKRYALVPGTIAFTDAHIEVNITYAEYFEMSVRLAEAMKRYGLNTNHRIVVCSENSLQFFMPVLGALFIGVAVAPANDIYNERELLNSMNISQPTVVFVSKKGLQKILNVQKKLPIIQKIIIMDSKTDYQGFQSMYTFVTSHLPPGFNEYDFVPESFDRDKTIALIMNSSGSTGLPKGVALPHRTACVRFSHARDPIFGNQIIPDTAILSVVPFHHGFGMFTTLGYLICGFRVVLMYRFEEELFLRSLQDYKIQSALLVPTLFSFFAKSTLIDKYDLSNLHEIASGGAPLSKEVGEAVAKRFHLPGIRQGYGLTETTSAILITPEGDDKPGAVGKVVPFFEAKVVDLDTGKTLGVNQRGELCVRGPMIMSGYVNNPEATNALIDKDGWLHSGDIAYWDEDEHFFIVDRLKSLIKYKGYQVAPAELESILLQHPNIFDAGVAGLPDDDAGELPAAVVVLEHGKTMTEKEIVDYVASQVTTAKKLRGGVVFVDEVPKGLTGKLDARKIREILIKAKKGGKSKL
# Chain of Concanavalin-A (Canavalia ensiformis) (P02866 whole entry, looked up): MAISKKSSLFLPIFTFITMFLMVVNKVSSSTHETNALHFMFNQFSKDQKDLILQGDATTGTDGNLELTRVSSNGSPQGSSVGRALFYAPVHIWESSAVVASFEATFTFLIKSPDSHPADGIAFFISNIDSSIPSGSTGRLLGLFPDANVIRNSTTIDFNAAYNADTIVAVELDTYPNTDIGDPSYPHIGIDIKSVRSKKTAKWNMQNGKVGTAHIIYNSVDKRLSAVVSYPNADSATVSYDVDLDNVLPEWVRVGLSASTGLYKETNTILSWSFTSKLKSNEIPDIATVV
# Chain of Albumin (Bos taurus) (P02769 whole entry, looked up): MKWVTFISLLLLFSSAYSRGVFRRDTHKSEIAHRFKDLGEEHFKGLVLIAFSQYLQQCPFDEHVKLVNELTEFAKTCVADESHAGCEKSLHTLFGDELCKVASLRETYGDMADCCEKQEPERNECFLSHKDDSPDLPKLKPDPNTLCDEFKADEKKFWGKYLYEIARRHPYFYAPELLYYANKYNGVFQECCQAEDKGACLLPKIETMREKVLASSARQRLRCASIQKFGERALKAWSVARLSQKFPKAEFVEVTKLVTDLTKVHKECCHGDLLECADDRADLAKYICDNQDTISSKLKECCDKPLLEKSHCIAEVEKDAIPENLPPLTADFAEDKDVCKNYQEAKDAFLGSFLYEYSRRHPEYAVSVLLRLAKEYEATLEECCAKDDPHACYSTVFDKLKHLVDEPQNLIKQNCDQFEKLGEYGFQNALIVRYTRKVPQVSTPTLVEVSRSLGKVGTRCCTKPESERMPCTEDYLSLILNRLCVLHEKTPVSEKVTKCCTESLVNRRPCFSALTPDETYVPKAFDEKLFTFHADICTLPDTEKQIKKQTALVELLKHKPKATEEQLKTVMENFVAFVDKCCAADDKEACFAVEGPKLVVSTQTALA
# Chain of Follistatin (Homo sapiens) (P19883 whole entry, looked up): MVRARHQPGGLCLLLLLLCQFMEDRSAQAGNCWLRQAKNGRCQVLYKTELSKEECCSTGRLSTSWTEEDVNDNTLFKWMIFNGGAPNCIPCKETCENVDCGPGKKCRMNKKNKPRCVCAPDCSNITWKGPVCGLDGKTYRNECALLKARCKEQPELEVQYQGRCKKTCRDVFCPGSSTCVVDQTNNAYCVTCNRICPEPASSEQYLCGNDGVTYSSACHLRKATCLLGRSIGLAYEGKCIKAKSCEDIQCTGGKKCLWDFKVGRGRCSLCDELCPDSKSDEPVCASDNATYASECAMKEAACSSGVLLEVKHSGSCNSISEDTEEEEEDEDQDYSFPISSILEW
# Chain of Fibroblast growth factor 2 (Homo sapiens) (P09038 whole entry, looked up): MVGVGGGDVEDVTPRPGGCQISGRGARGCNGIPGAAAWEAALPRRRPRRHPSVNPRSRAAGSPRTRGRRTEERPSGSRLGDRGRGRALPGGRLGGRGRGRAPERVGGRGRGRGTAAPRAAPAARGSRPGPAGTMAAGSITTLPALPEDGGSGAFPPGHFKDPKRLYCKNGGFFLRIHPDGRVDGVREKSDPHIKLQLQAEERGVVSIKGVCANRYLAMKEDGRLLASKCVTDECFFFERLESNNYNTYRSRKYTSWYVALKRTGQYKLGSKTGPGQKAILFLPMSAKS
# Chain of Focal adhesion kinase 1 (Homo sapiens) (Q05397 whole entry, looked up): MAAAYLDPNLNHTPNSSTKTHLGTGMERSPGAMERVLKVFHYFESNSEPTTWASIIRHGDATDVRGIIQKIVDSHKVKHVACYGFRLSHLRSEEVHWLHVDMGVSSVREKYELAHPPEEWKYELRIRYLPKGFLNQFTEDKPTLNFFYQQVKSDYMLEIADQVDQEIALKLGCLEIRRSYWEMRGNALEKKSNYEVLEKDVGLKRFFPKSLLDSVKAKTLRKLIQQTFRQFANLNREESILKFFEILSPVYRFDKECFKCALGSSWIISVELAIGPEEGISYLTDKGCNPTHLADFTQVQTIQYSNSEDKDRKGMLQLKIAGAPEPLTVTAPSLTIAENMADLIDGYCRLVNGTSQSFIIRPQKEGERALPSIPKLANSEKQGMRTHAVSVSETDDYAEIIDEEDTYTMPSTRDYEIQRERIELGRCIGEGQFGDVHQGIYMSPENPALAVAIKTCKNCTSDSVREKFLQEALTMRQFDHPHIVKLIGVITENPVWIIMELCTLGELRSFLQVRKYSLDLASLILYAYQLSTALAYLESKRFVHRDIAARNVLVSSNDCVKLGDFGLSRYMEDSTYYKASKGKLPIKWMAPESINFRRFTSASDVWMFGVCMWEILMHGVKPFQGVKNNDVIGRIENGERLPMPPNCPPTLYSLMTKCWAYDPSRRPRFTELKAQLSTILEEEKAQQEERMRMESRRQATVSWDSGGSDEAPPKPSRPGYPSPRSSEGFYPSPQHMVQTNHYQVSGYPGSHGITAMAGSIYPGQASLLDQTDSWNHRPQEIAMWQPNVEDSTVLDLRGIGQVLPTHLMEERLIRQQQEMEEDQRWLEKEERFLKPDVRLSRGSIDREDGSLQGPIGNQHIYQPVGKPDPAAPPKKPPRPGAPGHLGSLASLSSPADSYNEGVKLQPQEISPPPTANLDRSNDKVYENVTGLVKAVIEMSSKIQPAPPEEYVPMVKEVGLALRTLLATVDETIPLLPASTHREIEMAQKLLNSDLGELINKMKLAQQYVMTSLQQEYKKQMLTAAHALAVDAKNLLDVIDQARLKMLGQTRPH
SMILES,composite z-score [1],composite Z-score [2],composite z-score [3],composite z-score [4],composite z-score [5],composite z-score [6],composite z-score [7],composite z-score [8],composite z-score [9],composite z-score [10],composite z-score [11],composite z-score [12],composite z-score [13],composite z-score [14],composite z-score [15],composite z-score [16],z-score [17],composite z-score [18],composite z-score [19],z-score [20]
CCCC[C@@H](O)C1=C(C)Cn2c(=O)n(-c3ccccc3)c(=O)n2[C@H]1CO,0.138,-0.301 (inactive),-0.0647,-0.219,-0.313,0.332,-0.0242,-0.92,0.24,-0.827,-0.237,-0.432,-0.137,-0.926,-0.355,0.0632,2.01,0.0378,0.502,-1.32 (inactive)
C=CCOC(=O)[C@H]1[C@@H]2C(=O)O[C@@H](c3ccccc3)[C@@H](c3ccccc3)N2[C@@H](c2ccc(OCCOC(=O)[C@H]3C[C@H]4C(=O)NCC(=O)N4[C@H]3c3cccc(OCCO)c3)cc2)[C@]12C(=O)Nc1ccc(I)cc12,-0.0037,0.642 (inactive),0.138,-0.125,0.567,2.2,0.692,1.29,0.866,1.14,0.844,1.06,0.835,0.494,1.41,1.37,-0.715,1.5,0.288,-0.919 (inactive)
COc1cccc(C)c1NC(=O)O[C@H]1[C@H](OC(=O)Nc2ccccc2)[C@@H](OC(=O)Nc2ccccc2)[C@@H](OC)O[C@@H]1CO,0.541,-0.376 (inactive),0.163,-0.0811,0.461,2.66,0.665,1.29,0.174,1.08,1.78,1.29,0.452,1.01,1.38,0.432,-1.54,0.662,1.04,-0.321 (inactive)
C=C(CCCC)/C(=C/C[C@@H](OC(C)=O)c1ccc(OCCO)cc1)c1cc(C(=O)OC)ccc1OC,-0.526,0.0578 (inactive),-0.0377,-0.092,0.721,1.55,0.155,1.2,-0.362,0.787,-0.435,0.858,0.304,-0.156,0.335,-0.0009,1.85,0.548,0.94,-1.07 (inactive)
C=CCNC(=O)[C@@H]1[C@H]2C(=O)O[C@H](c3ccccc3)[C@H](c3ccccc3)N2[C@H](c2ccc(O)cc2)[C@@]12C(=O)Nc1ccc(C#CC3=CCCCC3)cc12,0.543,0.986 (inactive),1.22,-0.0857,0.676,1.69,1.24,1.32,0.334,1.04,0.844,1.18,0.721,0.668,1.24,0.494,0.22,1.43,1.06,-0.806 (inactive)
C=C(/C=C\CNS(=O)(=O)c1ccc(C)cc1)[C@H](O)[C@H]1CCCN1S(=O)(=O)c1ccccc1[N+](=O)[O-],0.678,-0.429 (inactive),0.0026,-0.147,0.319,0.119,-0.538,0.127,0.411,0.152,0.721,0.427,0.445,0.191,0.216,0.272,-0.321,0.177,0.878,-1.1 (inactive)
[N-]=[N+]=NCc1ccccc1C[C@@]1(C(N)=O)N=C(c2ccc(OCCCO)cc2)O[C@@H]1c1ccccc1N=[N+]=[N-],0.873,-0.254 (inactive),0.0065,0.0368,0.63,2.8,0.197,0.816,0.0247,1.12,1.16,1.24,0.0254,0.991,0.102,-0.131,0.306,-0.804,0.68,-5.46 (inactive)
